# HEK293 cAMP cs: qHTS Assay for Agonists of the Thyroid Stimulating Hormone Receptor: Activators of Intracellular cAMP Concentrations in Parental HEK 293; parental HEK293 CNG cAMP sensor, membrane potential fluorescence; Potency, µM (highest dose often 57.1 µM), without a hit: at the highest dose activation, actives largely listed as activators; 73,000 tested, 2.5% active; AID 938, 2007; note: % of control where 0% means no effect; nearly all actives have a fitted effect of over 55% in size
#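 Parental HEK 293 cells stably expressing a modified CNG channel (no TSHR) report cAMP rise as membrane depolarization. Membrane potential dye with 100 uM RO 20-1724 was loaded for 60 min at room temperature, then compound added for 30 min; fluorescence read at 590 nm.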
# ALOX15 inhib: qHTS Assay for Inhibitors of 15-hLO (15-human lipoxygenase); purified 15hLO-1, xylenol orange hydroperoxide absorbance; Potency, µM (series often up to 57.1 µM), for the others: at the top dose activity change, negative = inhibition, most hits filed as inhibitors; Polyunsaturated fatty acid lipoxygenase ALOX15 (Homo sapiens), P16050; 74,000 tested, 1.4% active; note: % is set by controls: 0 for no effect and ±100 for the full control effect; nearly all actives have a fitted effect of over 55% in size
#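 40 nM 15hLO-1 + cpd, 15 min RT; start w/ 50 uM AA (final), 6 min RT; stop/detect w/ 200 uM XO + 300 uM Fe(II) in 50 mM H2SO4, 30 min; A573/A405. Buffer 25 mM Hepes pH 7.5, 0.01% Triton X-100. No-enzyme wells as negative control.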
# PK Bst: Pyruvate Kinase. Potency, µM. AID 361, 2006. purified pyruvate kinase, luminescence ATP production; ribose 5-phosphate activator present at AC10. 51,000 tested, 1.2% active; in the data active = potency below about 11 µM; inconclusive = mostly about 12 µM to 25 µM;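 the screen sought inhibitors and activators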;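 note: scaled between full activation by ribose 5 phosphate and full inhibition by luteolin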
# Tau fil binding: qHTS Assay for Tau Filament Binding; Microtubule-associated protein tau (Homo sapiens), P10636; recombinant tau filaments, thioflavin S fluorescence, 15 h; filaments grown with octadecylsulfate alongside compound; Potency, µM (top dose mostly 57.1 µM), for the others: top-dose activity change, negative = inhibition; 71,000 tested, 2% active;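 note: % is set by controls: 0 for no effect and ±100 for the full control effect; actives lower thioflavin S fluorescence by blocking filaments or displacing dye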
# Target sequence (P10636 whole entry, looked up): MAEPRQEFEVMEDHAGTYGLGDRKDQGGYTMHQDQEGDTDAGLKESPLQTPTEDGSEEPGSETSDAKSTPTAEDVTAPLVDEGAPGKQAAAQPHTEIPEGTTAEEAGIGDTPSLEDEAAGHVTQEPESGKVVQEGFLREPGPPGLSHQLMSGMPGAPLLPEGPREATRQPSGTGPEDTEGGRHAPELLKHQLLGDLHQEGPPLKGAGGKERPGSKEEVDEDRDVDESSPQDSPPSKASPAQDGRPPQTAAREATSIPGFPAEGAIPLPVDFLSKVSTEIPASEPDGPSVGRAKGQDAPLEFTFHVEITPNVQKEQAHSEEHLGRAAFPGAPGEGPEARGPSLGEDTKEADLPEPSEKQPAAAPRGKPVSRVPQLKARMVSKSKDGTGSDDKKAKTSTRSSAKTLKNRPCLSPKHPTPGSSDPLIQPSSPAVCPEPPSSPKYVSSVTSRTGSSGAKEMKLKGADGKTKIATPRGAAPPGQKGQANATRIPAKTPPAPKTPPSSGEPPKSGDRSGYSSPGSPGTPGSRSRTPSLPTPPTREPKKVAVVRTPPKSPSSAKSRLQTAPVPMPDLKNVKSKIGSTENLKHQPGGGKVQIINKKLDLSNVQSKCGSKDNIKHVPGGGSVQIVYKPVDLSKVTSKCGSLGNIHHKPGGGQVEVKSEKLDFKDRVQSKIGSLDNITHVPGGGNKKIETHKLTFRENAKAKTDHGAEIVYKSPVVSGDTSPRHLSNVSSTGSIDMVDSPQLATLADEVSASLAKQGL
#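 Recombinant tau protein (human, 1 uM final) plus 30 uM ODS in HEPES pH 7.4 with NaCl, DTT and thioflavine S. Compound present from the start; fluorescence at 510 nm after 15 h, 37 C.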
# TSHR ag: qHTS Assay for Agonists of the Thyroid Stimulating Hormone Receptor. Thyrotropin receptor (Homo sapiens), P16473. HEK293-CNG-TSHR cells (CNG channel as cAMP sensor), membrane potential dye, cAMP. Potency, µM (series often up to 57.1 µM), without a hit: at the top dose activation, hits mostly activators. 73,000 tested, 0.48% active; active = well fitted activation curve with a large enough effect in the main read-out, with a control signal flat, not every such curve was filed as active; inconclusive = small, poorly fitted or top-dose-only effect, or a change in a side signal; inactive = no such curve, though single readings can be large or run the other way; % of control where 0% means no effect;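 note: the control signal comes from parental cells without the receptor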
#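 HEK 293 cells stably expressing TSHR and a cAMP-gated CNG channel; parental CNG-only cells as counterscreen. Cells preloaded 60 min with membrane potential dye plus 100 uM RO 20-1724, then compound 30 min; fluorescence read at 590 nm.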
# FLuc inh: qHTS Assay for Inhibitors of Firefly Luciferase; Luciferin 4-monooxygenase (Photinus pyralis), P08659; purified firefly luciferase, luminescence, 8 min; Potency, µM (doses to about 57.1 µM), inactives show top-dose activity change, negative = inhibition, actives largely listed as inhibitors; 72,000 tested, 2.2% active; AID 411, 2009; note: % is set by controls: 0 for no effect and ±100 for the full control effect; nearly all actives have a fitted effect of over 40% in size
#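 Here, luciferase activity is measured as luminescence following an 8 min room-temperature reaction at 10 uM ATP, pH 7.2. Every library sample is titrated.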
# * hit, by the source's call; i = inactive; ? = inconclusive; . = no result shown; [ ] = remark or other dose. A selection: hits, their analogues and other compounds. The true share with any hit is near 7.8%. Unless noted, calls come from the whole dose curve; as a rule, active = well fitted curve in the direction sought with a large enough effect; inconclusive = small, poorly fitted or top-dose-only effect, or another doubt; inactive = no such curve, though single readings can be large; an effect the other way counts as inactive or inconclusive. Potency is the fitted concentration of half-maximal effect.
SMILES,HEK293 cAMP cs,ALOX15 inhib,PK Bst,Tau fil binding,TSHR ag,FLuc inh
CCn1c(=S)sc2c(=O)n(-c3ccccc3)c(SC)nc21,25.1µM*,-7.4%,>57,43.3%,?,-2.0%
O=c1cc(-c2ccccc2)[nH]c2nc3ccccc3n12,20.4%,-4.2%,1.02*,110.3%,8.4%,2.51µM*
NC(=O)c1c(NC(=O)c2cccs2)sc2c1CCCCCC2,6.6%,?,.,i,.,7.94µM*
COC(=O)[C@@]1(Cc2ccc(F)cc2)[C@H]2c3cc(C(=O)N4CCCC4)n(Cc4cccc5ccccc45)c3C[C@H]2CN1C(=O)c1ccccc1,?,.,.,21.5%,?,.
CC(=O)N1CCC2(CC1)CN(Cc1ccccc1)C2,11.1%,-0.8%,.,-3.9%,0.5%,1.1%[11.4 µM]
COc1cccc(-n2nnc3c(=O)n(Cc4c(F)cccc4Cl)cnc32)c1,22.5%,1.1%,.,12.3%,.,3.4%
Cc1nc2cc(NC(=O)Nc3ccc(N4CCOCC4)cc3)ccc2n1C,-6.0%,3.2%,>57,25.1µM*,-9.9%,0.1%
CC(=O)O[C@](C)(CCC=C(C)C)C1CC=C(C)CC1 (stereo partly drawn),.,12.6µM*,.,.,.,.
COc1ccc(CC(NC(C)=O)C(=O)NC2CCN(c3nc(C)cc(C)c3C#N)CC2)c(OC)c1 (stereo not drawn),7.0%,25.1µM*,>57,14.1%,15.9%,-5.6%
CC(=O)Nc1cccc(NC(=O)c2ccco2)c1,5.1%,1.1%,.,.,0.1%,.
CN1CCN(c2ncnc3ccc(-c4cccc(NS(C)(=O)=O)c4)cc23)CC1,0.9%,-2.2%,.,3.2%,1.6%,-1.6%[2.29 µM]
COC(=O)c1ccc2c(c1)N(Cc1nc(-c3ccc(Cl)cc3)oc1C)C(=O)C1CCCN21 (stereo not drawn),-0.8%,?,>57,35.6%,-5.7%,-0.1%
COc1ccc2[nH]cc(CCNc3nc(-c4ccc(N(C)C)cc4)nc4ccccc34)c2c1,-37.7%,?,.,458.7%,?,0.631µM*
CCOc1cc(S(=O)(=O)NCC2OCCc3ccccc32)c(OCC)cc1-n1cnnn1 (stereo not drawn),-12.6%,7.4%,>57,-0.1%,-5.0%,2.0%
Oc1ccc2[nH]ccc2c1,-0.5%,?,>57,20µM*,-2.4%,-4.3%
CCc1nc(NC(C)C)c2oc3ccccc3c2n1,24.1%,?,.,-12.6%,.,-3.1%
O=C(O)c1ccc(Cl)c(S(=O)(=O)Nc2ccccc2)c1,-3.5%,-4.0%,.,.,-5.3%,.
COc1ccc(C(=O)Nc2ccc(OC)c(OC)c2)cc1,1.0%,-2.4%,i,3.9%,-11.1%,25.1µM*
CCCCCCCC#Cc1ccccc1/C=N/S(=O)C(C)(C)C (stereo not drawn),21.1%[11.4 µM],0.1%[11.4 µM],.,.,.,.
O=C(O)CSc1nnc(CNc2ccc(Cl)cc2)n1Cc1ccccc1,31.6µM*,-0.3%,>57,-11.9%,?,1.8%
OB(O)c1cc2ccccc2s1,21.0%,-1.6%,.,.,5.3%,.
CCOC(=O)c1cc2c(=O)n(C)c3ccccc3c2s1,?,6.9%,.,-3.1%,?,0.9%
CC(=O)OC[C@@H]1O[C@H](C/C=N\OCC[C@H]2C=C[C@H](OC(C)=O)[C@@H](COC(C)=O)O2)C=C[C@@H]1OC(C)=O,5.7%[11.4 µM],-2.5%[11.4 µM],.,.,9.6%[11.4 µM],-2.1%[11.4 µM]
Cc1ccc(C(C#N)N2CCOCC2)cc1 (stereo not drawn),4.7%,8.5%,>57,5.2%,-6.7%,-0.1%
COc1ccc(-c2cc(C(N)=O)nc(N3CCCCCC3)n2)cc1,-1.2%,-16.8%,?,5.0%,14.8%,7.94µM*
SMILES,HEK293 cAMP cs,ALOX15 inhib,PK Bst,Tau fil binding,TSHR ag,FLuc inh
CN1CCN(c2ccnc(-c3ccccc3C(F)(F)F)n2)CC1,31.6µM*,-10.3%,.,2.8%,?,0.5%[2.29 µM]
COC(=O)c1nn(-c2ccc(-c3ccccc3)cc2)cc1O,-9.9%,?,.,99.4%,-6.5%,3.16µM*
Cn1cc(C2NC(=O)c3c(sc4c3CCCC4)N2)c2ccccc21 (stereo not drawn),3.2%,-14.8%,.,3.16µM*,-15.3%,-15.1%
CCCn1c(-c2ccc(F)cc2)nc2c(N3CCC(N(C)C)C3)nc(C)nc21 (stereo not drawn),?,4.6%,.,18.1%,?,.
Cc1cccc(CNc2ncnc3ccc(-c4cccc(NS(C)(=O)=O)c4)cc23)c1,23.2%,-0.6%,.,107.1%,.,0.0%[2.29 µM]
O=C(O)[C@H]([C@H]1NCCS1)N1Cc2ccccc2C1,1.8%[11.4 µM],1.4%[11.4 µM],.,-0.5%[11.4 µM],3.2%[11.4 µM],2.8%[11.4 µM]
O=C(OC(C(=O)NCC1CCCO1)c1ccccn1)c1cccs1 (stereo not drawn),15.3%,16.5%,>57,-3.2%,0.5%,-1.2%
COc1cccc(NC(=O)CNC(=O)c2ccccc2)c1,2.0%,-7.4%,>57,9.8%,0.9%,-0.2%
CCOC(=O)[C@@H](O)Cc1cnc2ccccc2n1,9.2%[11.4 µM],-0.9%[11.4 µM],.,5.01µM*,-0.6%[11.4 µM],-1.0%[11.4 µM]
CCCn1c(-c2ccc(F)cc2)nc2c(N3CCN(C)CC3)nc(C)nc21,15.8µM*,20µM*,.,24.1%,?,.
CCSC(N)=Nc1ccc(C(F)(F)F)cc1,-3.2%,?,.,2.3%,7.1%,-3.5%
Cc1cc(C(=O)OCC(=O)Nc2cc(C)on2)c2ccccc2n1,4.9%,3.7%,>57,0.7%,-1.8%,-0.9%
CCCCOC(=O)Nc1ccc(C(=O)OCCC)cc1,22.3%,-4.7%,.,22.4%,26.3%,-4.1%
CC(C)(C)NC(=O)C(c1ccncc1)N(C(=O)c1csnn1)C1CC1 (stereo not drawn),5.7%,-9.9%,9.09*,-10.6%,7.4%,?
Nc1nc2c(s1)CCc1c-2cnn1-c1ccccc1,-7.9%,2.51µM*,10.1*,20µM*,0.8%[11.4 µM],7.94µM*
O=C(NCC1CCCO1)c1ccccc1-c1nc(-c2ccc(Cl)cc2)no1 (stereo not drawn),22.5%,-3.6%,10.5*,17.9%,24.1%,?
COc1ccc2nc3c(c(-c4ccccc4)c2c1)CCC3,25.1µM*,.,.,17.9%,?,.
O=C1C[C@@H](O)[C@@H](O)[C@H]2[C@@H]3C(=O)N(c4cccc(Oc5ccccc5)c4)C(=O)[C@@H]3CC[C@H]12,-3.1%[11.4 µM],2.3%[11.4 µM],.,.,2.9%[11.4 µM],0.0%[11.4 µM]
CC(=O)c1sc(NC(=O)C2(F)C(F)(F)C(F)(F)C(F)(F)C(F)(F)C2(F)F)nc1C,12.6µM*,-16.2%,>57,-24.7%,?,0.3%
Nc1nnc(CCC2CCCCC2)s1,6.6%,-0.6%,>57,-4.0%,1.3%,-2.0%
C[C@H]1[C@H](C)CC[C@]2(C(=O)O)CC[C@]3(C)C(=CC[C@@H]4[C@]5(C)C[C@H](O)[C@@H](O)[C@@](C)(CO)[C@@H]5[C@H](O)C[C@@]43C)[C@H]12,?,-11.1%[11.4 µM],.,6.9%[11.4 µM],?,-1.6%[11.4 µM]
COc1ccc2[nH]c3c(=O)n(CCCCC(=O)NCCN4CCCC4)c(=S)[nH]c3c2c1,-10.6%,10µM*,.,150.8%,-5.6%[11.4 µM],-3.8%
CC(C)(C)n1ncc2c(=O)n(Cc3ccc(Cl)cc3Cl)cnc21,?,-8.6%,2.88*,8.7%,?,-16.4%
COc1ccccc1-c1nc(NCc2cnc(C)cn2)c2ccccc2n1,-11.6%,15.8µM*,.,?,0.6%,-0.4%[2.29 µM]
